# The list is not random: actives were taken first. Their share in the collection is about 7.1%.
# MARV entry inh = qHTS for Inhibitors of binding or entry into cells for Marburg Virus; 6.5% of 18,000 active; AID 720532, 2013; Potency, µM (doses to about 49.2 µM), for the others: top-dose activity change, negative = inhibition, actives largely listed as inhibitors; Marburg virus pseudotype entry/binding inhibition, cell-based
# Lassa entry = qHTS for Inhibitors of binding or entry into cells for Lassa Virus | Lassa virus pseudotyped entry inhibition, cell-based qHTS | Potency, µM (highest dose often 49.2 µM), without a hit: at the top dose activity change, negative = inhibition, actives largely listed as inhibitors | 4.1% of 18,000 active | AID 720533, 2013
# An asterisk follows results filed as active; ? = inconclusive; . = no result shown; ! = a repeat was not active; [ ] = dose if it differs, or a comment. Calls follow the shape of the full dose curve; tested in HEK293 cells. % is scaled to controls: 0 for no effect and ±100 for the full control effect; potency is read from the fitted curve at half-maximal effect.
SMILES,MARV entry inh,Lassa entry
CCc1nc(N)nc(N)c1-c1ccc(Cl)cc1,14.1µM*,?
O=C(N[C@@H]1c2ccccc2C2(CCN(C(=O)c3cc4ccccc4oc3=O)CC2)[C@H]1O)c1cccnc1,20.5%,-2.5%
CCOc1ccc(-c2nc3ccc(-c4nc5ccc(N6CCN(C)CC6)cc5[nH]4)cc3[nH]2)cc1,10µM*,?
COC(=O)N[C@H](C(C(=O)OC)=C(C)NCc1ccccc1)c1cccs1,8.1%[8.59 µM],.
COc1cc(C(=O)N2CCCCCCC2)cc(OC)c1OC,-5.1%,-20.4%
CCc1ccc2c(c1)N(CC(C)CN(C)C)c1ccccc1S2 (centres undefined),14.1µM*,17.8µM*
COc1ccc2c(c1)C13CCCC[C@@H]1C(C2)N(C)CC3 (some centres undefined),?,0.4%[17.8 µM]
CC#CC(=O)Nc1cc2c(Nc3ccc(F)c(Cl)c3)ncnc2cn1,-16.4%,-2.0%
COc1cccc([C@@H]2Oc3ccc(Br)cc3[C@H](O)[C@@H]2O)c1,?,12.3%[8.59 µM]
Cc1oc(-c2ccccc2NC(=O)c2ccccc2)nc1CNC(=O)c1cccc(-n2cccn2)c1,?,-10.6%
COC(=O)CC1c2ccccc2C=C(C2CC2)N1C(=O)OC (centres undefined),?,-14.9%
CC(C)C[C@H](NC(=O)[C@H](CC(C)C)NC(=O)[C@@H](Cc1c[nH]c2ccccc12)NC(=O)[C@H](Cc1ccccc1)NC(=O)[C@@H](Cc1c[nH]c2ccccc12)NC(=O)[C@H](CCC(N)=O)NC(=O)[C@H](CCC(N)=O)NC(=O)[C@@H]1CCCN1C(=O)[C@H](CCCCN)NC(=O)[C@@H]1CCCN1C(=O)[C@@H](CCCNC(=N)N)NC(=O)[C@@H]1CCCN1C(=O)CNC(=O)[C@H](CC(C)C)NC(=O)[C@H](CC(C)C)NC(=O)[C@H](Cc1ccc(O)cc1)NC(=O)CNC(=O)[C@H](C)NC(=O)[C@H](CO)NC(=O)[C@H](CC(N)=O)NC(=O)[C@H](CC(C)C)NC(=O)[C@@H](NC(=O)[C@H](Cc1c[nH]c2ccccc12)NC(=O)CN)[C@@H](C)O)C(N)=O,10.7%,-4.9%
CN(C)[C@H](Cc1ccccc1)c1ccccc1,2.0%,-1.0%
C=CC(C1=CC(=O)C(OC)=CC1=O)c1ccc(OC)cc1 (centres undefined),?,2.4%
CCN(CC)CCOC(=O)C1(C2CCCCC2)CCCCC1,11.2µM*!,?
CN(C)CCCN1c2ccccc2Sc2ccc(Cl)cc21,15.8µM*,?
c1ccc2sc(N3CCN(Cc4ccc5c(c4)OCO5)CC3)nc2c1,8.2%,33.6%
Oc1cc(Cl)ccc1Oc1ccc(Cl)cc1Cl,35.5µM*!,25.1µM*!
O=C1c2ccccc2C(=O)c2ccccc21,4.7%,5.8%
O=C(c1cnn(-c2nccc(-c3ccccc3F)n2)c1C1CC1)N1CCN(CCO)CC1,-29.4%,3.2%
CN(Cc1cnc2nc(N)nc(N)c2n1)c1ccc(C(=O)N[C@@H](CCC(=O)O)C(=O)O)cc1,15.3%,0.2%
O=C(c1ccco1)N(Cc1cc2cc3c(cc2nc1N1CCOCC1)CCC3)CC1CCCO1 (centres undefined),-15.9%,3.7%
C=C1C(=O)O[C@H]2[C@H]1CC/C(C)=C\CC[C@@]1(C)O[C@@H]21,14.1µM*,7.94µM*
Cc1cnc(C)c(-c2cc(F)cc3c2OC(CNC(=O)Cc2c(C)noc2C)C3)n1 (centres undefined),7.4%,-9.8%
Oc1cccc[c]1[Hg][Cl],?,1µM*
SMILES,MARV entry inh,Lassa entry
Cc1oc(-c2ccccc2NS(C)(=O)=O)nc1CN(C)Cc1ccc(Cl)cc1,?,-20.3%
COc1c(O)c2c(=O)cc(OC)c3c4c(OC)cc(=O)c5c(O)c(OC)c(C[C@@H](C)OC(=O)c6ccccc6)c(c(c1C[C@@H](C)OC(=O)Oc1ccc(O)cc1)c23)c54,?,31.6µM*
CN1CCc2c(c3ccccc3n2Cc2ccccc2)C1,17.8µM*,?
COc1cccc(Nc2nccc(-c3cnn4ncccc34)n2)c1,0.315µM*,?
COC(=O)C1=C(C(=O)OC)[C@@H]2Nc3ccccc3[C@@]23C[C@@H](C(=O)OC)N(C(=O)Nc2ccc(C(F)(F)F)cc2)C3=N1,-15.4%[8.59 µM],-15.9%[8.59 µM]
COc1cc(OC)c2c(-c3cccc(/C=C/c4ccc(F)cc4)c3)cc(=O)oc2c1,19.6%,2.9%
C[C@@H]1O[C@@H](O[C@H]2C[C@@H](O)[C@]3(CO)[C@@H]4C(CC[C@]3(O)C2)[C@@]2(O)CC[C@H](C3=CC(=O)OC3)[C@@]2(C)C[C@H]4O)[C@H](O)[C@H](O)[C@H]1O (some centres undefined),?,0.316µM*
CC(C)CSc1nnc(CNC(=O)c2ccccn2)n1C,4.3%,-1.3%
CCCNC(=O)[C@H]1O[C@@H]1C(=O)N[C@H](C(=O)N1CCC[C@H]1C(=O)OC)[C@@H](C)CC,2.51µM*,10µM*
CCN1C(=NCC(C)C)N[C@H](c2ccccc2)[C@H](C(=O)OC)[C@H]1C,7.9%[8.59 µM],?
COc1cc(-c2ccc(C(F)(F)F)cn2)cc2c1OCCN(S(=O)(=O)C[C@]13CC[C@H](CC1=O)C3(C)C)C2,?,12.6µM*
C[C@@H]1C[C@@H]([C@H](O)CC2CC(=O)NC(=O)C2)C(=O)[C@@H](C)C1,3.16µM*,2.82µM*
O=c1ncccn1[C@@H]1O[C@H](CO)C(O)[C@@H]1O (some centres undefined),-4.3%,-3.0%
Cc1cc(C)cc([C@H]2C[C@]34CN(Cc5ccccc5)[S+](=O)([O-])[C@@H]3C[C@@H]2O4)c1,-14.8%,-19.6%
CCC(=C(CC)c1ccc(O)cc1)c1ccc(O)cc1,?,6.31µM*
N#Cc1ccc2c(c1)N(CCCN1CCC(O)CC1)c1ccccc1S2,20µM*,-9.3%
COc1cc2c(cc1OC)C(=O)C(CC1CCN(Cc3ccccc3)CC1)C2 (centres undefined),?,-17.4%
COc1ccc(C2Sc3ccccc3N(CCN(C)C)C(=O)[C@@H]2OC(C)=O)cc1 (some centres undefined),?,-27.7%
O=C(CCC1CCN(Cc2ccccc2)CC1)c1ccc2c(c1)NCCCC2,14.1µM*,?
CCOC(=O)C(CCc1ccccc1)NC1CCc2ccccc2N(CC(=O)O)C1=O (centres undefined),3.2%,-1.4%
Oc1ccc2c(c1)[C@@]13CCCCC1[C@@H](C2)N(CC1CCC1)CC3 (some centres undefined),10µM*,?
CC1=CC[C@@H](COc2ccccc2)O[C@@]2(C1)C(=O)N(Cc1ccc(F)cc1)c1ccccc12,-2.3%[8.59 µM],-10.8%[8.59 µM]
Cc1c(C(=O)N2CCCCCC2)sc2ncnc(NCC3CCCO3)c12 (centres undefined),9.7%,-16.3%
COc1ccccc1/C=C\C(=O)OC[C@@H]1CCCN2CCCC[C@H]12,?,5.0%
CC1O[C@@H](OC2CC(O)[C@@]3(CO)C4C(O)C[C@@]5(C)C(C6=CC(=O)OC6)CC[C@]5(O)C4CC[C@]3(O)C2)C(O)C(O)C1O (some centres undefined),0.282µM*,0.316µM*
CC(NC(=O)c1cccnc1)c1nnc2n1CCN(Cc1ccc(-c3ccccc3)cc1)CC2 (centres undefined),?,0.6%
OC[C@@H]1OC(O)[C@@H](O)[C@H](O)[C@@H]1O (some centres undefined),9.1%,-7.5%
COP(=S)(OC)Oc1cc(Cl)c(Cl)cc1Cl,6.9%,-11.4%
